The whole screen tested about 410,000 compounds, of which about 5,000 (1.2%) were called active. Inconclusive results (about 13%) are left out. Calls follow the shape of the dose curve; as a rule, active = well fitted inhibition curve with a large enough effect; inconclusive = small, poorly fitted or top-dose-only effect; inactive = no such curve, though single readings can be large or run the other way. Many of the other results were omitted from the sample, so actives are more common in it than they were.
Assay: qHTS for Inhibitors of TGF-b; also: nearly all actives have a fitted effect of over 65% in size
Settings: HepG2 CAGA-GFP TGF-b/SMAD3 reporter, GFP fluorescence, 18 h, TGF-beta stimulated, 500 pg/mL final; series mostly up to 46.1 µM; activity, negative = inhibition: at the top concentration
Description: TGF-b is a main component in the TGF-b signaling pathway which plays diverse roles in cellular and development pathways. TGF-b is the mediated by the transcription factors Smads. Although the Smad-dependent pathway is the primary canonical TGF-b signaling node, TGF-b1 can also activate alternative signaling pathways, including those involving MAPK (ERK, JNK and p38). This interaction may mediate or enhance Smad-dependent responses, or can exert Smad-independent effects. The complexity of this signaling cascade allows the TGF-b superfamily to perform unique, overlapping or redundant functions. We believe that targeting the TGF-beta pathway at the Smad-transcription factor level may eliminate the consequences of disrupting the entire pathway and offer specificity without affecting other signaling pathways. Smad3 is the primary transducer of TGF-b's signals and Smad3 regulates many functions attributed to TGF-b signaling. We hypothesize that Smad3 inhibitors will selectively eliminate Smad3-specific TGF-beta signals without undesired off-target effects. We aim to identify Smad3-small molecule antagonists using a quantitative high throughput screening (qHTS) approach.
A high-throughput assay was developed to screen the NIH Molecular Libraries Small Molecule Repository (MLSMR). This is a cell based assay, where TGF-b is tagged with GFP. A counterscreen is run that looks at cytotoxicity (please see summary AID).
MH087449NIH Chemical Genomics Center [NCGC]
NIH Molecular Libraries Probe Centers Network [MLPCN]
Assay Submitter (PI): Sushil Rane, National Institute of […]
Suspensions of trypsinized HEPG2 CAGA-GFP cells were dispensed into white, tissue culture-treated, solid 1536-well plates at 5uL/well (1000 cells/well final concentration) in DMEM medium supplemented with 1% FBS. Plates were incubated at 37 degrees C for 2 hours, after which 23 nL of compounds or DMSO were delivered to each well using a pin tool. One uL of recombinant TGF-beta in DMEM (1% FBS) was then dispensed (500 pg/mL final concentration), and plates were incubated at 37 degrees C for 18 hours. The plates were measured on an Acumen eX3 Explorer plate reader for GFP fluorescence (ex488/em500-530). GFP values were calculated by determining the mean GFP fluorescence of individual cells, and compiling these values for each well to determine a total well GFP signal. The %Activity was determined from the corrected fluorescence values. A titration of the known TGF-B inhibitor SB431542 was included to monitor plate performance, while unstimulated HEPG2 (-TGF-B) control wells were used to normalize %Activity of identified inhibitors; unstimulated wells corresponded to 100%Activity (full inhibition), while stimulated cell controls (+DMSO) were used to normalize 0%Activity (no inhibition).
Concentration-response curves were fitted to the signals arising from the resulting fluorescence. The concentration-effect curves were then classified based on curve quality (r2), response magnitude and degree of measured activity, and compounds were subsequently categorized based on their curve class.
Potency is read from the fitted curve at half-maximal effect.

activity, negative = inhibition, inactive:
CCOc1ccc(N(CC)S(=O)(=O)N2CCCC(C(=O)Nc3ccc(C(C)=O)cc3)C2)cc1 (stereo unspecified) -13.9%, Cc1cccc(NC(=O)c2ccc3nc(C(C)C)oc3c2)c1C 7.16%, Cc1cccc(NC(=O)C2CCN(C(=O)NC3CCCCC3)CC2)c1 1.28%, Cc1ccc(C(=O)NC23CC4CC(CC(C4)C2)C3)c(Cl)c1 1.93%, CCOc1ccccc1C(=O)Nc1ccc(S(=O)(=O)N2CCCCC2c2cccnc2)cc1 (stereo unspecified) 7.36%, COc1ccc(NC(=O)CCNS(=O)(=O)c2ccc3c(c2)CCCC(=O)N3)cc1Cl 2.37%, CCC(C)N(C(=O)CSc1nnnn1-c1ccccc1OC)C1CCS(=O)(=O)C1 (stereo unspecified) -8.36%, Cc1cc(OCC(=O)Nc2ncn[nH]2)c(C)c(C)c1Br 2.13%, CC(C)OCC(O)CN1CCN(C(c2ccccc2)c2ccccc2)CC1 (stereo unspecified) 3.7%, CCc1nc2c(OCc3cccc(OC)c3)cccn2c1N(C)C(=O)C(C)C -1.92%, Cc1nnc(SCC(=O)NCc2ccccc2Cl)c2nn(-c3ccccc3)c(C)c12 -6.97%, CCCCOc1ccc(C(=O)N2CC(=O)Nc3ccc(Br)cc3C2c2ccc(F)cc2)cc1 (stereo unspecified) -36%, Cc1ccc(S(=O)(=O)N/N=C(\c2ccccc2)C2CC2)cc1 10.5%, O=C(Cc1ccc(Cl)cc1)Nc1ccc2nn(-c3ccc(Cl)cc3)nc2c1 -5.09%, Cc1ccc(N2CC(NC(=O)Cc3cccs3)CC2=O)cc1 (stereo unspecified) -7.03%, Cc1ccc(CN2CCc3nc(N4CCN(C)CC4)ncc3C2)cc1 -2.9%, COc1cc(C2c3c(oc4ccccc4c3=O)C(=O)N2c2nc(C)c(C)s2)ccc1O (stereo unspecified) -4.72%, CCc1ccc(S(=O)(=O)Nc2cc3c(C(=O)OCc4ccccc4)c(C)oc3c3ccccc23)cc1 -10.1%, CCn1c2ccccc2c2cc(NC(=O)COc3ccc(C)cc3C)ccc21 -20.9%, CCCCN(CC)C(=O)c1c[nH]c2ccc(S(=O)(=O)Nc3cccc(OC)c3)cc2c1=O 2.08%, COc1ccccc1CNC(=O)C(=O)NCC(c1cccs1)S(=O)(=O)c1cccs1 (stereo unspecified) 2.99%, CCCOc1cccc(C(=O)Nc2cccc(NC(=O)c3ccc(C(C)(C)C)cc3)c2)c1 -8.91%, COc1cc(OC)cc(-c2nc3nc(C)c(CCC(=O)Nc4ccccc4)c(C)n3n2)c1 -0.887%, CCS(=O)(=O)c1ncc(N(Cc2ccc(F)cc2)Cc2ccco2)c(C(=O)Nc2cc(C)ccc2C)n1 1.57%, CN(C)Cc1cn(-c2ccccc2)nc1-c1ccccc1 -2.77%, Cc1ccc(-c2cn3c(n2)sc2cc(C(=O)NCc4cccs4)ccc23)c(C)c1 -4.09%, COc1ccc(OC)c(CCNC(=O)CCCn2c(=O)c3cccn3c3cccnc32)c1 -4.81%, O=C(COc1ccc(Br)cc1F)NC1CCN(Cc2ccccc2)CC1 13.6%, COc1cc2[nH]c(C)c(CCN3CCN(c4ccccc4)CC3)c2cc1OC -37.4%, O=C(OCC(=O)N1CCN(C(=O)c2ccco2)CC1)c1cccc(O)c1 -8.99%, OC[C@@H]1O[C@H](n2cnc3c(SCc4ccccc4)ncnc32)[C@H](O)[C@H]1O -27.6%, NC(=O)C1CCN(C(=O)COc2cccc3cccnc23)CC1 -2.64%, O=C(CN1C(=O)COc2ccc(S(=O)(=O)N3CCOCC3)cc21)N1CCN(c2cccc(Cl)c2)CC1 11.3%, Brc1nc2ncnc(NCc3ccco3)c2[nH]1 17.8%, Cc1ccc(CNC(=O)C2(C(F)(F)F)C/C(=C\CCO)CCCO2)o1 (stereo unspecified) -17.7%, Cc1ccc2nc(COc3ccc(NC(=O)COc4ccccc4F)cc3)cc(=O)n2c1 2.5%

Potency, active:
Cc1ccc(Nc2nc(CSc3nnc(-c4ccncc4)n3-c3ccccc3C)cs2)cc1 11.2 µM, CCOc1cc(C2c3c(-c4ccc(Br)cc4)n[nH]c3C(=O)N2c2ccc(Cl)cc2)ccc1O (stereo unspecified) 4.47 µM, O=C(Nc1ccccc1Cl)/C(Cl)=C(\Cl)S(=O)c1ccccc1 (stereo unspecified) 2.24 µM, CC1CC2=C(CC1/C=N/NC(N)=S)C(C)(C)CCC2 (stereo unspecified) 10 µM, CCCSC(=S)NC1CCS(=O)(=O)C1 (stereo unspecified) 11.2 µM, COc1cc(/C=C2\Oc3ccc(C#Cc4ccc(O)cc4)cc3C2=O)cc(OC)c1 7.08 µM, COc1ccc(C(=O)c2c3ccc([N+](=O)[O-])cc3[n+]([O-])n2CCCN)cc1 8.91 µM, CC1=C(C(=O)N(C(C)C)C(C)C)CC(CC(=O)NCCCCc2ccccc2)C(=O)N1CCC1=CCCCC1 (stereo unspecified) 12.6 µM, CCCCCCCCn1c2c(c(=N)c3c1CCC3)CCCC2 8.91 µM, O=C(CSc1cccc2cccnc12)N/N=C/c1cccnc1 4.47 µM

Reference: PubChem BioAssay AID588855 (National Center for Advancing Translational Sciences (NCATS), 2011)
